PubChem BioAssay AID1626 (SRMLSC, 2009)
About 2,000 (0.91%) of roughly 220,000 compounds were called active. Inconclusive results (about 2%) are left out. These entries were drawn from the full list. Potency and affinity values are given separately. Values without a mark were called inactive. Rule as the data show it: inconclusive = inhibition above about 80% without an active follow-up result; inactive = below that; test concentration not stated here.

Test: M. tuberculosis H37Rv growth inhibitors, H37Rv strain (AID 1626);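 also: bacteria incubated seven days before Alamar blue readout; 0% = bacteria only wells and 100% = bacteria with antibiotic wells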
Conditions: stronger effect = higher value, concentration not given here

Compound | inhibition [%]
COc1ccccc1CCc1nnc(CCC(=O)NC(C)Cc2cccnc2)o1 (stereo not given) | 4.51
COc1ccccc1Nc1nnc(SCC(=O)N2CCCC2)s1 | -3.72
O=C(CCC1CCCCC1)NNC(=O)NC12CC3CC(CC(C3)C1)C2 | -2.75
OC(CNCc1ccco1)Cn1c2ccccc2c2ccccc21 (stereo not given) | 0.42
OC(CNCC1CCCO1)Cn1c2ccc(Br)cc2c2cc(Br)ccc21 (stereo not given) | 43.1
O=C(CCc1nnc(Cc2c[nH]c3ccccc23)o1)NC1CCCC1 | -6.46
CN(C)S(=O)(=O)c1ccc(NC(=O)CSc2nnnn2C)cc1 | 2.23
Cc1ccc(S(=O)(=O)NC(=O)Nc2cc(C(C)(C)C)on2)cc1 | -7.06
Cc1ccc2cc(CCNC(=O)c3cccc([N+](=O)[O-])c3)c(=O)[nH]c2c1 | 2
COc1ccc(OC)c2sc(NC(=O)C3=COCCO3)nc12 | 6.97
COc1ccc(-c2csc(NC(=O)COC(=O)C3=COCCO3)n2)cc1 | 4.53
COc1ccc2nc(NC(=O)c3ccc4ncsc4c3)sc2c1 | 8.2
COc1ccc(CCNC(=O)C2=COCCO2)cc1 | 0.72
O=C(COc1ccc(Cl)cc1Cl)Nc1nnc(C2=COCCO2)o1 | 1.29
Cc1ccnc2nc(C(=O)Nc3nnc(-c4ccc(Cl)cc4)o3)nn12 | -1.12
CCc1nnc(NC(=O)c2ccc3ncsc3c2)s1 | -18.6
COc1ccc(C)c2sc(NC(=O)C3=COCCO3)nc12 | 5.95
COc1ccc(CC2(CO)CCN(Cc3cnn(-c4ccc(F)cc4)c3)CC2)cc1 | -9.12
NC(=O)c1ccccc1NS(=O)(=O)c1ccc2c(c1)OCCO2 | -3.34
CN1CCN(c2ccc(Cl)cc2NC(=O)c2ccc(S(=O)(=O)N(C)C)cc2)CC1 | -2.17
COc1ccc(C(=O)NC(=S)Nc2cccc(NC(=O)c3ccco3)c2)cc1[N+](=O)[O-] | 6.53
CCCN1C(=O)c2ccccc2NC1c1ccc(OC)c(CSc2ccccn2)c1 (stereo not given) | -2.45
CCN(CC)S(=O)(=O)c1ccc(/C=C/C(=O)Nc2c(C)n(C)n(-c3ccccc3)c2=O)cc1 | -0.04
Cn1c(=O)c([N+](=O)[O-])c(NCCCn2ccnc2)c2ccccc21 | -3.33

Compound | inhibition [%]
Cc1ccccc1-n1nnnc1SC(C)C(=O)NC1CCCc2ccccc21 (stereo not given) | 10.2
O=C(CSc1nnc(CNc2ccc(F)cc2)o1)OC1CCCCC1 | 25.5
Cc1ccc(C(=O)CSc2nnc(CNc3ccc(C)cc3C)o2)cc1 | -7.6
Cn1c(CNc2cccc(Cl)c2)nnc1SCC(=O)OC1CCCCC1 | 62.1
Cc1ccc(NCc2nnc(SCC(N)=O)o2)c(C)c1 | -3.32
COC(=O)Nc1ccc(S(=O)(=O)N2CCCCC2C(=O)NCc2ccco2)cc1 (stereo not given) | -7.03
O=C(COC(=O)CNS(=O)(=O)/C=C/c1ccccc1)NC1CCS(=O)(=O)C1 (stereo not given) | -7.59
O=C(COc1ccc(Br)cc1Br)NC(=O)NC1CCCC1 | 3.86
Cc1ccc(CNc2ccc(N3CCOCC3)c(C(=O)O)c2)s1 | -3.09
COc1cccc(OCC(O)CN2CCC(CN3C(=O)c4cccc5cccc(c45)C3=O)CC2)c1 (stereo not given) | -4.13
O=C1c2cccc3cccc(c23)C(=O)N1CC1CCN(CC(O)COCc2ccc3c(c2)OCO3)CC1 (stereo not given) | 76.5
CCCCN(CCCC)C(=O)c1cc(Cl)ccc1[N+](=O)[O-] | 11
CCN(CC)C(=O)c1cc([N+](=O)[O-])cc2c1-c1ccc([N+](=O)[O-])cc1C2=C(C#N)C#N | 23
C=CCNC(=O)C1CC(=O)N(c2ccc(OCC(=O)Nc3ccc(Cl)c(C(F)(F)F)c3)cc2)C1 (stereo not given) | -8.95
Cc1cc(C)c(-c2cc(NC(=O)COC(=O)c3ccc(CO)cc3)n(-c3ccccc3)n2)cc1C | 4.29
CC(=O)N1CCN(C(=O)CCc2c[nH]c3ccccc23)CC1 | 3.68
COc1ccc(N2CCN(C(=O)CCc3c[nH]c4ccccc34)CC2)cc1 | -4.15
COC(=O)C1CCN(C(=O)COC(=O)Cc2c[nH]c3ccccc23)CC1 | 2.16
COc1ccc(CNC(=O)COC(=O)CCc2c[nH]c3ccccc23)cc1 | 4.73
COc1ccc(C)cc1NC(=O)CSc1nnc(-c2ccco2)n1Cc1ccco1 | -0.88
CC(=O)Nc1sc(N/N=C\c2cccc(Cl)c2)nc1-c1cccs1 | 54.5
CCS(=O)(=O)N1CCCC(C(=O)NCCN(C)Cc2ccccc2)C1 (stereo not given) | -6.72
Cc1ccc(C(=O)CSc2ncnc3ccccc23)o1 | 10.6
COc1ccc(CCN(Cc2cccs2)S(=O)(=O)c2ccc(C(=O)O)cc2)cc1OC | -3.72

Compound | inhibition [%]
CSc1nnc(-c2cnccn2)n1Cc1ccccc1 | -1.1
CC(C)(C)c1ccc(OCCC(=O)NC2=NCCS2)cc1 | -11.7
CCOc1ccc(OCCCC(=O)NC2=NCCS2)cc1 | -1.83
c1ccc(COc2ccccc2CNC23CC4CC(CC(C4)C2)C3)cc1 | 17
COc1cccc(CNC23CC4CC(CC(C4)C2)C3)c1OCc1ccccc1 | 13.5
CS(=O)(=O)N1CCN(C2Cc3ccccc3C2)CC1 | -13.7
O=[N+]([O-])c1ccc(O)c(C=Nc2ccc3c(c2)OCO3)c1 | 8.62
O=[N+]([O-])c1ccc(O)c(C=Nc2ccc3c(c2)OCCO3)c1 | 77.5
Cc1cccc(Nc2nc(N3CCN(C)CC3)nc(N)c2[N+](=O)[O-])c1 | 16.3
CCN1CCN(c2nc(N)c([N+](=O)[O-])c(Nc3ccc(C)c(C)c3)n2)CC1 | 51.5
N#Cc1ccccc1Cn1c(=O)n(Cc2ccc(C(=O)NCc3ccco3)cc2)c(=O)c2sccc21 | -3.31
C/C(CC1(O)C(=O)N(C)c2ccccc21)=N\O (stereo not given) | -3.6
CN1C(=O)C(O)(CC(=O)c2ccncc2)c2ccccc21 (stereo not given) | 3.47
COc1cc(OC)c(N(C)C(=O)CCNC(=O)Cn2cnc3ccccc3c2=O)cc1Cl | -0.76
NC(=NC(=O)c1ccc(Cl)cc1)N1N=CCC1c1ccccc1 (stereo not given) | 11.8
COc1ccc(C2c3ccc(O)cc3Oc3ncn(CCN4CCOCC4)c(=N)c32)cc1 (stereo not given) | -0.84
O=C(CCl)Nc1cn(-c2ccccc2)nc1-c1ccc(F)cc1 | 61.8
O=C(Nc1cn(-c2ccccc2)nc1-c1ccc(Cl)cc1)c1ccccc1 | 9.57
Cc1ccc(-c2nn(-c3ccccc3)cc2NC(=O)c2ccccc2)cc1 | -0.55
CC(=O)Nc1cn(-c2ccccc2)nc1-c1ccccc1 | -0.45
CNC(=S)N1CCc2ccccc2C1 | 3.08
COc1ccc(NC(=O)C(NC(=O)CNC(C)=O)c2ccc(C)cc2)cc1 (stereo not given) | -6.91
O=C(CCN1C(=O)c2ccccc2C1=O)NC(=S)Nc1ccccc1Cl | 9.27
Oc1[nH]c2ccccc2c1C=Nc1ccc2c(c1)OCCO2 | 6.37

Compound | inhibition [%]
O=C(NCCCn1ccnc1)c1cc2nc(-c3ccc(Br)cc3)cc(C(F)(F)F)n2n1 | 6.06
O=C(NCCCn1ccnc1)c1nn2c(C(F)(F)F)cc(-c3ccccc3)nc2c1Cl | -4.76
O=C(O)COCC(=O)Nc1ccccc1-c1ccccc1 | -0.81
COc1ccc(CN(C)Cc2nc3scc(-c4ccccc4)c3c(=O)[nH]2)cc1OC | 3.92
CCOC(=O)N1CCN(c2ccc(Cl)c(Cl)c2)CC1 | 6.01
COC(=O)N1CCN(c2ccc(Cl)c(Cl)c2)CC1 | -4.81
O=S1(=O)CCN(CCc2c[nH]c3ccccc23)CC1 | 3.01
CCC(=O)Nc1nnc(-c2ccccn2)o1 | 5.88
N#Cc1ccc(C(=O)Nc2nnc(-c3ccccn3)o2)cc1 | 1.74
O=C(CCc1ccccc1)Nc1nnc(-c2ccccn2)o1 | -4.88
CC(=O)Nc1nnc(-c2ccccn2)o1 | -3.3
COC(=O)c1ccc(C(=O)Nc2nnc(-c3cccnc3)o2)cc1 | -5.5
O=C(Nc1nnc(-c2ccncc2)o1)c1cccc(N2C(=O)CCC2=O)c1 | -4.89
Cc1nnsc1C(=O)N(Cc1ccccc1)C(C)C | -4.27
Cc1ccc(CNC(=O)C2CC(c3cccc(F)c3)=NO2)cc1 (stereo not given) | 9.15
OC(C#CCN1CCOCC1)(c1ccccc1)C1CCCC1 (stereo not given) | 2.94
Cc1cc(C)nc(SCc2nnc(SCC(=O)OC3CCCCC3)o2)n1 | 48.1
CC1CCCCC1NC(=O)CSc1nnc(COc2ccccc2Cl)o1 (stereo not given) | -2.14
O=C(CSc1nnc(COc2ccccc2Cl)o1)NC(=O)NC1CCCC1 | 5.08
Cc1ccc(C(=O)CSc2nnc(COc3cc(C)cc(C)c3)o2)cc1 | -3.69
CCOC(=O)CSc1nnc(COc2cccc(C)c2)o1 | -4.7
Cc1ccc(C(=O)CSc2nnc(COc3cccc(C)c3)o2)cc1 | -2.67
CCn1cc(C(=O)OCC(=O)Nc2c(C)cccc2C)c(=O)c2ccc(C)nc21 | 0.89
